These results are taken from PubChem BioAssay (NCATS).

Several values for one entry are separate records, joined by “and”; a condition that tells them apart may be missing. Identical values can stand only once. Inconclusive results are not listed. Activity calls are given as the source filed them. Unless noted, calls follow the shape of the dose curve; as a rule, active = well fitted curve in the direction sought with a large enough effect; inconclusive = small, poorly fitted or top-dose-only effect, or another doubt; inactive = no such curve, though single readings can be large; an effect the other way counts as inactive or inconclusive.

The nature of experiment [1]: Primary qHTS for inhibitors of nuclear receptor binding SET domain protein 2 (NSD2) in an isogenic RCH-ACV NSD2 p.E1099K mutant (9B) (AID 1645876; also: nearly all actives have a fitted effect of over 70% in size; also: potency is read from the fitted curve at half-maximal effect). (In general: qHTS replaces the single test concentration by a dilution series.)
The nature of experiment [2]: Primary qHTS for inhibitors of nuclear receptor binding SET domain protein 2 (NSD2) in an RCH-ACV wild type WT cells (2C) (AID 1645877). Also: nearly all actives have a fitted effect of over 70% in size. Also: potency is read from the fitted curve at half-maximal effect.
Experiment [3] has as its target Catechol O-methyltransferase (Homo sapiens) (UniProt P21964). The experiment is described as follows: Confirmatory Screen for Target Class Profiling of Small Molecule Inhibitors of Methyltransferases (AID 1745852; calls by dose curve; also: potency is read from the fitted curve at half-maximal effect; as to activity change, negative = inhibition: % is scaled to controls: 0 for no effect and ±100 for the full control effect). The conditions noted are these: MTase-Glo luminescence, SAH detection, recombinant enzyme; measured here: COMT max response; stronger effect = lower value.
Experiment [4] concerns the target Guanidinoacetate N-methyltransferase (Homo sapiens) (UniProt Q14353). The experiment is described as above. To be noted: MTase-Glo luminescence, SAH detection, recombinant enzyme; activity change, negative = inhibition: at 57.3 µM (top of the series) unless noted.
Experiment [5] has as its target Nicotinamide N-methyltransferase (Homo sapiens) (UniProt P40261). Described as above. The conditions noted are these: MTase-Glo luminescence, SAH detection, recombinant enzyme; measured here: NNMT max response; stronger effect = lower value.
In experiment [6] the target is Phenylethanolamine N-methyltransferase (Homo sapiens) (UniProt P11086). The description is as above. To be noted: MTase-Glo luminescence, SAH detection, recombinant enzyme; measured here: PNMT max response; stronger effect = lower value.
Experiment [7] concerns the target Glutathione peroxidase 1 (Homo sapiens) (UniProt P07203). The experiment is described as follows: Primary qHTS Assay for Inhibitors of Recombinant Selenoprotein Glutathione Peroxidase 1 (GPX1) (AID 1845191). Also: nearly all actives have a fitted effect of over 65% in size. Put shortly: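 GPX1 10 nM, GR 100 nM, GSH 1 mM, NADPH 0.5 mM, CHP 0.5 mM (final). 30-min cpd preincubation, RT. Ex340/Em450 read t=0, t=15 min.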
Experiment [8] concerns the target Phospholipid hydroperoxide glutathione peroxidase GPX4 (Homo sapiens) (UniProt P36969). The experiment is described as follows: Primary qHTS Assay for Inhibitors of Recombinant Selenoprotein Glutathione Peroxidase 4 (GPX4) (AID 1845192). Also: nearly all actives have a fitted effect of over 65% in size. As to activity change, negative = inhibition: % is scaled to controls: 0 for no effect and ±100 for the full control effect. In a few lines:
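qHTS, GR-coupled: GPX4 200 nM + cpd 30 min RT → GSH 1 mM, NADPH 0.5 mM, GR 100 nM → CHP 0.5 mM start; fluor 340/450 at t0 and t15 min; no-enzyme wells as control.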

Experiment [9] is described as follows: qHTS drug screen for cell cycle checkpoint inhibitors in PARPi-resistant BRCA-mutant ovarian cancer cell lines. (AID 1963452; calls by dose curve). The conditions noted are these: PEO1/OlaR viability, CellTiter-Glo luminescence, 96 h, stronger effect = lower value. In a few lines:
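PEO1, PEO4 and PEO1/OlaR ovarian cancer cells, 600 per well, exposed 96 h at 37C to a dilution series. Viability read by CellTiter-Glo luminescence, normalized to DMSO and empty wells; activity summarized as Z-AUC.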

Experiment [10] is described as follows: NCATS anti-infectives library activity on HEK293 viability as a counter-qHTS vs the C. elegans viability qHTS (AID 1745854). Also: % is scaled to controls: 0 for no effect and ±100 for the full control effect. Put shortly:
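CellTiter-Glo luminescence, read on a CCD imager, scored viability of HEK293 cells after 24 hr compound exposure at 37C. Library tested in several concentrations, 1:5 steps, up to 41.7 uM; digitonin served as control.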

A short description of experiment [11]: NCATS anti-infectives library activity on the primary C. elegans qHTS viability assay (AID 1745855; calls by dose curve; also: potency is read from the fitted curve at half-maximal effect). In a few lines:
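Titration-based screen in worms: eggs hatched overnight in M9, L1 larvae fed TOP10 capsules in S medium with compound, incubated 21 °C for 7 days; fluorescent objects gated by size and intensity at days 0, 3 and 7.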

Experiment [12] deals with Tyrosine-protein kinase Yes (Homo sapiens) (UniProt P07947). Description: qHTS for small molecule inhibitors of Yes1 kinase: Primary Screen (AID 686947).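 Also: plate controls were DMSO with enzyme for no effect and no-enzyme DMSO wells for full effect; nearly all actives have a fitted effect of over 60% in size.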 Put shortly:
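In this qHTS format, inhibition is expressed relative to DMSO controls with enzyme (maximum) and without enzyme (minimum). The 60 min room-temperature reaction uses 0.1 mM ATP, with ADP detected by luminescence.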

A short description of experiment [13]: qHTS for small molecule inhibitors of Yes1 kinase: Counter Assay (AID 686950).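 Also: no kinase present so only ADP-Glo detection of a fixed ADP amount is tested; luminescence from ADP-Glo reporting ADP in a fixed ATP and ADP mixture; 0% = DMSO wells with ATP plus ADP and -100% = ATP-only wells without ADP.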 Put shortly:
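Measuring interference with ADP-Glo, the assay ran 60 min at room temperature on an ATP/ADP mix lacking enzyme. Values were normalized to ATP-plus-ADP (maximum) and ATP-only (minimum) DMSO controls.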

Where [14] appears, read: measured here: PEO1 parental Z-AUC.

Chain of Nicotinamide N-methyltransferase (Homo sapiens) (P40261 whole entry, looked up): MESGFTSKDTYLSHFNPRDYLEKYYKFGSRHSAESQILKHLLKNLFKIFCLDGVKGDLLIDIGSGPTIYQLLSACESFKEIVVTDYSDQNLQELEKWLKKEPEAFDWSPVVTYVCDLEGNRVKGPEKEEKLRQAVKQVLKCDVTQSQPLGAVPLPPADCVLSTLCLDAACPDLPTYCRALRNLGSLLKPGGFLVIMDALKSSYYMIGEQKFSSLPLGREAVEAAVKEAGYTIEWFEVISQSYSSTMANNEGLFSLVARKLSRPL
Chain of Phospholipid hydroperoxide glutathione peroxidase GPX4 (Homo sapiens) (P36969 whole entry, looked up): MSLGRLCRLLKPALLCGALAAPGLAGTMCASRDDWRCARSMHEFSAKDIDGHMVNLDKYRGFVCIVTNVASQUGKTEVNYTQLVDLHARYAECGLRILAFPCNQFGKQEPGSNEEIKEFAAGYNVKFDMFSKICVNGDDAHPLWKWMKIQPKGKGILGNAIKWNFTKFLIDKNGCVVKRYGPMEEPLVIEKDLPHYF
Chain of Phenylethanolamine N-methyltransferase (Homo sapiens) (P11086 whole entry, looked up): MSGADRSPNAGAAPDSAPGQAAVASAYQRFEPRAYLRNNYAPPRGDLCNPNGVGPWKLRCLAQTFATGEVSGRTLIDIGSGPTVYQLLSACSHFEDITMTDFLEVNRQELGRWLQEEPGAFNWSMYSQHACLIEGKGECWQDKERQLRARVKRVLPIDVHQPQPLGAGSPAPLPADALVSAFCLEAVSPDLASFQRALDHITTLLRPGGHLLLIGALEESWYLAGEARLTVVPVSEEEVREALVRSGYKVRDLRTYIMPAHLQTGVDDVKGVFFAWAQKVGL
Chain of Catechol O-methyltransferase (Homo sapiens) (P21964 whole entry, looked up): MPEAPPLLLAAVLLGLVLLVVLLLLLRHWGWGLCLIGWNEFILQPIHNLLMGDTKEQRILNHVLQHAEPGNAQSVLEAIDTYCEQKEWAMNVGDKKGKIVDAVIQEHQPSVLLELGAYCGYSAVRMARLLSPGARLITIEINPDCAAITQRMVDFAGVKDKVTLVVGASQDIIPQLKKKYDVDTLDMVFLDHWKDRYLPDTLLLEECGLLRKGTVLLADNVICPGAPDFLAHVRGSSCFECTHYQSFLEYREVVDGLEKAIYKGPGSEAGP
Chain of Glutathione peroxidase 1 (Homo sapiens) (P07203 whole entry, looked up): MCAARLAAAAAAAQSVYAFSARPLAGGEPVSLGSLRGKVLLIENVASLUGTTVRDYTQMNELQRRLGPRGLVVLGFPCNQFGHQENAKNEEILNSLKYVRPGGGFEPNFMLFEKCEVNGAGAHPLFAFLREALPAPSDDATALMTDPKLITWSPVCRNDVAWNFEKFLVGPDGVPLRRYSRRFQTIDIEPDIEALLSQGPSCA
Chain of Tyrosine-protein kinase Yes (Homo sapiens) (P07947 whole entry, looked up): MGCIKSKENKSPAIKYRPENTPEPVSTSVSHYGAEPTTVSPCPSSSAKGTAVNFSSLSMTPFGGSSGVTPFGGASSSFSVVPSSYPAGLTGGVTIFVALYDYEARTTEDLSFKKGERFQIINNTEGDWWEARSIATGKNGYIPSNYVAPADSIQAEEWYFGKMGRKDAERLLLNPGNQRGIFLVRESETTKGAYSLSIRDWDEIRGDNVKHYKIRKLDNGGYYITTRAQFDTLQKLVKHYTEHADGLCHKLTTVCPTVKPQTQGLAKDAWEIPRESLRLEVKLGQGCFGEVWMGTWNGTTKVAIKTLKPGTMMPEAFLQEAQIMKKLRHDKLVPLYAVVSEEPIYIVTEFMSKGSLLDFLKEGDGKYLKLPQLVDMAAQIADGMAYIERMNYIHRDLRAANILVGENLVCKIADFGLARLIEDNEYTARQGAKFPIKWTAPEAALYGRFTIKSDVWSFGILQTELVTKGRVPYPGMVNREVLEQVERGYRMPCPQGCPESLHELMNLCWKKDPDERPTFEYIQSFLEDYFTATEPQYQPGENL

For `CCCS(=O)(=O)c1nc(NC2CC2)cc(-c2ccc3c(ccn3C3CC(C)(C)NC(C)(C)C3)c2)n1`, the Potency was 2.48 µM (active) in [1] and 2.21 µM (active) in [2]. In addition, the activity was -4.11% in experiment [3], -12% in experiment [5] and -6.24% in experiment [6]. The activity change, negative = inhibition in [4] was determined as 1.84% [at 19.1 µM]. For the same compound, the Potency entry in experiment [7] and in [8] was “inactive” each time.

On to `C/C=C/C[C@@H](C)C(=O)[C@H]1C(=O)N[C@@H](C(C)C)C(=O)N(C)CC(=O)N(C)[C@@H](CC(C)C)C(=O)N[C@@H](C(C)C)C(=O)N(C)[C@@H](CC(C)C)C(=O)N[C@@H](C)C(=O)N[C@H](C)C(=O)N(C)[C@@H](CC(C)C)C(=O)N(C)[C@@H](CC(C)C)C(=O)N(C)[C@@H](C(C)C)C(=O)N1C`, for which the Potency entry in experiment [1], in experiment [2], in experiment [7] and in [8] was “inactive” throughout. Besides, the Z-AUC in experiment [9] was -0.152 (inactive); in [9] (setting [14]) it was -0.111; in experiment [9] (measured here: PEO4 Z-AUC) it was 0.176.

Take `Nc1ccc(F)cc1NC(=O)c1ccc(CNC(=O)/C=C/c2cccnc2)cc1`: the Potency was 1.05 µM (active) in [1] and 1.18 µM (active) in experiment [2]. Moreover, the outcome in experiment [10] was “inactive”. In addition, the Potency entry in experiment [11], in [7] and in [8] was “inactive” each time. Also, the values for the Z-AUC in experiment [9], in experiment [9] (setting [14]) and in experiment [9] (measured here: PEO4 Z-AUC) were -1.13 (inactive), -0.9 and -0.779, respectively.

Consider `C[C@]12CCCN1CC1=NNC(=O)c3cc(F)cc4[nH]c2c1c34`, for which the Potency in experiment [1] was 10.5 µM (active); in experiment [2], 3.72 µM (active). For the same compound, the outcome in experiment [10] was “inactive”. Moreover, the Potency entry in experiment [11], in [7] and in [8] was “inactive” throughout. Moreover, the values for the Z-AUC in experiment [9], in experiment [9] (setting [14]) and in [9] (measured here: PEO4 Z-AUC) were -0.827 (inactive), -0.713 and 0.783, respectively.

Consider `O=C1NC(=O)/C(=C\c2ccc(-c3ccc(F)cc3O)o2)S1`, for which the values for the Potency in [1] and in experiment [2] were 13 µM (active) and 11.6 µM (active), respectively.

Consider `Nc1nonc1-c1nc2cnccc2n1C1CCCCC1`, for which the outcome in experiment [12] and in experiment [13] was “inactive” in each case. The Potency in [1] is 5.17 µM (active); in [2], 2.91 µM (active); in [4], 27.1 µM (active). The values for the activity in experiment [3], in [5] and in experiment [6] were -23.3%, -44.1% and -20.9%, respectively. In addition, the Potency entry in [7] is “inactive”.

Turning to `COc1ccc(S(=O)(=O)N2CCc3cccc(-c4ccncc4)c32)cc1`, the Potency in experiment [1] is 0.833 µM (active); in experiment [2] it was 0.934 µM (active). For the same compound, the Potency result in experiment [7] and in [8] was “inactive” throughout.

With `Oc1cccc(Nc2ccnc3[nH]c4ccccc4c23)c1`, the Potency in experiment [1] is 4.11 µM (active); in experiment [2], 4.11 µM (active); in [4], 48.2 µM (active). The figures for the activity in experiment [3], in experiment [5] and in experiment [6] were -17.6%, -74.1% and -25.8%, respectively. The Potency entry in experiment [7] was “inactive”.

`[N-]=[N+]=N[C@]1(CO)O[C@@H](n2ccc(N)nc2=O)[C@@H](O)[C@@H]1O`: the Potency is 5.17 µM (active) in experiment [1] and 3.66 µM (active) in [2]. Besides, in [10], the outcome was “inactive”.

For the compound `Cc1cc(C(=O)Nc2nc3cccc(Cl)c3n2C2CCCCN(C(=O)/C=C/CN(C)C)C2)ccn1` (stereo unspecified), the Potency in experiment [1] and in experiment [2] was 6.51 µM (active) throughout. In experiment [7], the Potency result was “inactive”.

With `O=c1c(-c2ccc(O)cc2)coc2cc(O[C@@H]3O[C@H](CO)[C@@H](O)[C@H](O)[C@H]3O)ccc12`, the Potency in [1] and in experiment [2] was 16.6 µM (active) each time. Besides, the outcome in experiment [10] is “inactive”. The Potency result in [7] and in experiment [8] was “inactive” in each case. Also, the Z-AUC is 1.43 (inactive) in experiment [9], 1.29 in [9] (setting [14]) and 1.57 in experiment [9] (measured here: PEO4 Z-AUC).

`Cn1cc(C2=C(c3cn(C)c4cc([N+](=O)[O-])ccc34)C(=O)NC2=O)c2ccccc21`: the Potency is 0.525 µM (active) in [1] and 0.417 µM (active) in experiment [2].

`COc1ccc(S(=O)(=O)Nc2cc(-c3csc(C#N)c3)ccc2C)cc1`: the Potency in [1] was 0.105 µM (active); in experiment [2], 0.118 µM (active). Moreover, the Potency entry in experiment [7] and in experiment [8] was “inactive” throughout. The figures for the Z-AUC in [9], in experiment [9] (setting [14]) and in experiment [9] (measured here: PEO4 Z-AUC) were -0.571 (inactive), -1.63 and -1.47, respectively.

For `Cc1cn(C2C[C@H](O)[C@@H](CO)O2)c(=O)[nH]c1=O` (stereo partly specified), the Potency result in [1] and in experiment [2] was “inactive” in each case.

For the compound `O=C(/C=C/c1ccc2ccccc2n1)c1ccncc1`, the Potency is 3.66 µM (active) in [1] and 4.11 µM (active) in experiment [2]. The Potency entry in [7] was “inactive”.

Consider `CC(=O)O/N=C1/C(c2c(O)[nH]c3cc(Br)ccc23)=Nc2ccccc21`, for which the Potency in [1] is 1.84 µM (active) and 2.09 µM (active); in experiment [2], 2.06 µM (active) and 2.09 µM (active); in experiment [11] it was 20.5 µM (active). The outcome in experiment [10] is “inactive”. For the same compound, the Potency entry in experiment [7] and in experiment [8] was “inactive” in each case.

Take `N#Cc1c(N)nc(N)nc1N[C@H](c1nc2c(F)ccc(Cl)c2c(=O)n1-c1cccnc1)C1CC1`: the Potency in experiment [1] and in [2] was 0.417 µM (active) in each case. Besides, the Potency result in experiment [7] and in experiment [8] was “inactive” throughout. Moreover, the Z-AUC was -1.77 (inactive) in experiment [9], -0.776 in [9] (setting [14]) and -0.121 in experiment [9] (measured here: PEO4 Z-AUC).

As for `Nc1n[nH]c(N)c1N=Nc1ccc(O)cc1`, the Potency is 13 µM (active) in [1] and 14.6 µM (active) in experiment [2]. Besides, in experiment [7], the Potency entry was “inactive”.

Regarding `CCNCCc1ccc(CN(CC)c2cc(OC)ccc2[C@@H]2CCc3cc(O)ccc3C2)cc1`, the figures for the Potency in experiment [1] and in [2] were 6.61 µM (active) and 7.42 µM (active), respectively. The Potency entry in experiment [7] and in experiment [8] was “inactive” in each case. The Z-AUC in experiment [9] was -0.771 (inactive); in experiment [9] (setting [14]), -0.865; in experiment [9] (measured here: PEO4 Z-AUC), -1.44.

On to `O=C(CCCCCCNC(=O)c1cnc(N(c2ccccc2)c2ccccc2Cl)nc1)NO`, for which the values for the Potency in experiment [1] and in [2] were 2.63 µM (active) and 2.09 µM (active), respectively. The outcome in experiment [10] is “inactive”. Also, the Potency result in [7] and in experiment [8] was “inactive” in each case. Also, the Z-AUC in experiment [9] was 0.102 (inactive); in experiment [9] (setting [14]), -0.152; in [9] (measured here: PEO4 Z-AUC), -0.286.

Turning to `[O-][n+]1cccc(-c2nc3c(Cl)cccc3cc2[C@@H](Nc2ncnc3cccnc23)C(F)(F)F)c1`, the results for the Potency in [1] and in experiment [2] were 0.263 µM (active) and 0.468 µM (active), respectively. Also, the Potency entry in experiment [7] and in [8] was “inactive” in each case.

As to `O=C(NO)c1cnc(NC2(c3ccccc3)CC2)nc1`, the Potency in experiment [1] and in experiment [2] was 7.42 µM (active) throughout. Further, the outcome in [10] was “inactive”. The Potency result in experiment [7] and in experiment [8] was “inactive” throughout. In addition, the values for the Z-AUC in [9], in experiment [9] (setting [14]) and in experiment [9] (measured here: PEO4 Z-AUC) were -0.236 (inactive), 0.229 and 0.185, respectively.
